# Shown is part of a subset that was picked to be rich in hits.
# Pf Dd2 inh: qHTS Primary assay for Inhibitors of Plasmodium falciparum Dd2 growth in vitro. Potency, µM (highest dose often 28.9 µM), for inactives: at the highest dose activity, negative = inhibition, most hits filed as inhibitors. P. falciparum Dd2 growth, SYBR Green, 72 h. 120,000 compounds, 4.3% hits; active = well fitted inhibition curve with a large enough effect;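 note: plate controls were DMSO vehicle for no effect and reference drug for full effect; nearly all actives have a fitted effect of over 65% in size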
#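 Infected erythrocytes (Dd2, 0.3% parasitemia, 2.5% hematocrit final) are added to compound in RPMI-1640/Albumax II medium, grown 72 h at 37C in low oxygen, then lysed with saponin/Triton-X containing SYBR Green and read by fluorescence.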
# Numbers without * were called inactive; i = inactive; ! = not active in a repeat; [ ] = remark or other dose. Potency is the fitted concentration of half-maximal effect.
SMILES,Pf Dd2 inh
Cc1ccc(C)c(N2CCN(S(=O)(=O)c3cc(Br)cc4c3N(C(=O)C3CC3)CC4)CC2)c1,49%
COc1ccc(-c2noc(CN(CC3CCC(=O)N3)C(C)C)n2)c(OC)c1OC (centres undefined),-3%
CCOC(=O)c1cc(-c2ccccc2)n(CC(=O)NCc2ccccc2)c1C,12%
Nc1nc(C2CC(NC(=O)Cc3ccc4c(c3)OCO4)C2)cc(=O)[nH]1 (centres undefined),-9%
CN(C)CC(=O)N1Cc2ccccc2CC2(CCN(CC3CCOCC3)C2)C1 (centres undefined),-21%
COc1ccccc1C1=NOC(C(=O)NC(C)(C)C)C1 (centres undefined),-11%
O=C(C1CCCC1)N1CC2(CCN(Cc3ccccn3)CC2)Cc2ccccc21,10µM*
Cc1ccc2c(c1)c(Cn1cnc(-c3ccccc3)c1-c1cnc[nH]1)nn2C,-21%
Cc1oc(C(O)c2cncnc2)nc1C(=O)Nc1ccc(N2CCOCC2)cc1 (centres undefined),-1%[44.1 µM]
COc1cccc(Nc2sc(C(=O)c3ccc(F)cc3)c(N)c2C(=O)NCc2ccc(C)cc2)c1,10µM*
COC1C(=O)N(C2CCN(S(=O)(=O)c3c(C)noc3C)CC2)C12CCOCC2 (centres undefined),-2%
COCC1CN(C)CC12CCN(Cc1ccncc1)CC2 (centres undefined),13%
Cc1ccc(-n2c(C3CCN(C(=O)COc4ccc(F)cc4)CC3)n[nH]c2=O)cc1,-15%
CCC1Oc2ccc(NC(=O)c3ccc([N+](=O)[O-])cc3)cc2CN(Cc2ccc(F)cc2)C1=O (centres undefined),-10%
COc1cccc(N2C(=O)NC(=NC3CCCCC3)C23CCN(Cc2ccc(F)cc2)C3)c1 (centres undefined),-1%
CCOC(=O)C1CCCN(C(=O)c2cc3c(=O)[nH]c4ccc(C)cc4c3s2)C1 (centres undefined),i
CCCNC(=O)N1Cc2ccccc2OC2(CCN(C)CC2)C1,i
COc1cccc(C(=O)NC2CCN(C(=O)c3cc4c(=O)[nH]c(C)cn4n3)CC2)c1,i
Cc1ccccc1OCCn1cc(C(=O)C2CCCCC2)c2ccccc21,-9%
CC1=C[C@@H](CNC(=O)Cn2cnnn2)[C@H](C(C)C)C[C@H]1Cc1nc2ccc(C)cc2[nH]1,i
O=C(NCc1cccs1)C1CN(c2ccccc2)C(=O)N1 (centres undefined),-11%[44.1 µM]
O=C(C1CN(c2cccc(Cl)c2)C(=O)N1)N1CCOCC1 (centres undefined),3%[44.1 µM]
COc1cc(OC)cc(C(=O)Nc2ccc3nc4c(c(Nc5ccc(OC)c(OC)c5)c3c2)CCCC4)c1,0%
O=C(Cn1nc2n(c1=O)CCCCC2)N1CCCc2ccccc21,-16%
Cc1c(C(=O)N(C)Cc2cc(-c3ccccc3)no2)oc2c(F)cccc12,-8%
SMILES,Pf Dd2 inh
c1ccc(OCCNc2nc(-c3cccnc3)nc3c2CCNCC3)cc1,2.2µM*
Cc1ccccc1CNC[C@H]1O[C@@H]2C[C@@H](CC(=O)N3CCOCC3)O[C@@H]2[C@@H]1O,-10%[44.1 µM]
O=C1N(Cc2ccc(F)cc2)C[C@H]2CN(Cc3ccccn3)CCN12,i
CCOC(=O)c1cnc2c(ccc3ccccc32)c1Nc1ccccc1OC,9%
O=C(c1cnccn1)N1CCC2(CN[S+](=O)([O-])c3cnccc3O2)C1 (centres undefined),48%
COc1ccc(CN[C@H]2[C@H](O)[C@H](O)C[C@@H]2c2ccc(N3CCOCC3)nc2)cn1,19%[44.1 µM]
COc1ccc(CNC(=O)C[C@@H]2CCNC[C@@H]2Cc2cc(-c3ccc(C(C)(C)C)cc3)on2)cc1,-18%
O=C1COCC2(CN1Cc1ccc(F)cc1Cl)CN(c1ccc(C(F)(F)F)cn1)C2,i
COC[C@H]1CCCN1C(=O)[C@@H](C)C1CC[C@@]2(C)CC[C@H](NC(=O)c3ccc(C#N)cc3)[C@@H](C)[C@@H]2[C@H]1O (some centres undefined),-28%
Cc1ccc(C(=O)c2cn(Cc3ccccc3)c3cc4c(cc3c2=O)OCCO4)cc1,i
COc1cccc(CN2CCc3c(cc(C(=O)N4CCN(CC(C)C)CC4)n3C)C2)c1,6.3µM*
COCCc1noc([C@@H]2CC(F)(F)CN2C(=O)c2cc(C)no2)n1,8%
CCc1cccc(NC(=O)CN2C(=O)NC(c3ccccc3Cl)C3=C2COC3=O)c1 (centres undefined),-5%
Cc1ccc(C(=O)/C=C/c2cn(CC(O)CN3CCCCCC3)c3ccccc23)cc1 (centres undefined),13µM*
O=C(NCCc1noc(-c2ccncc2)n1)c1ccccc1F,-3%
O=C(N[C@H]1C[C@@H](CO)N(Cc2ccsc2)C1)c1cccnc1,-13%
Cc1cccc(CN2C(=O)c3ccccc3S(=O)(=O)c3ccc(C(=O)N4CCCC4)cc32)c1,i
O=C(c1ccncc1)N1CCC(N2C(=O)C3(CCCC3)C2c2ccccc2)CC1 (centres undefined),i
COc1ccc(CSc2nc3ccncc3n2CC(=O)Nc2ccc(C)c(F)c2)cc1,i
CCOc1ccc(CN2C(=O)c3ccccc3Sc3ccc(C(=O)OC)cc32)cc1,16%
COc1ccc(CN(C)C(=O)Cn2nnnc2CN2CCOCC2)c2cccnc12,-4%
CC(C)CN1C(=O)c2ccccc2C(C(=O)NCc2ccco2)C12CCCC2 (centres undefined),-21%
CCOc1ccc(NC(=O)N2CC(c3nnc(-c4ccncc4)o3)C3(CCOCC3)C2)cc1 (centres undefined),-11%
Cc1cc(C(=O)NCc2cccs2)c2c(C3CCNC3)noc2n1 (centres undefined),-10%
COC(=O)[C@@H]1Cc2c([nH]c3ccccc23)[C@H]2C[C@@H](NCCO)C[C@@H](c3ccc(F)cc3)N21,i
SMILES,Pf Dd2 inh
C=CCOC(=O)Nc1nc2c(s1)C[C@@H]1[C@](C)(CO)[C@H](O)CC[C@@]1(C)[C@@H]2CC(=O)NC(C)C,-9%
Cc1cccc(C(=O)N2C(C(=O)NCC3CCCO3)COC23CCN(C(=O)C(C)(C)C)CC3)c1 (centres undefined),5%
Cc1ccc(CCNC(=O)c2cc3c(-c4ccccc4F)nn(C)c3s2)cc1,19%
COc1ccc(CCN2C(=O)c3[nH]nc(-c4ccccc4O)c3C2c2ccc(OC)cc2)cc1 (centres undefined),10µM*
COc1ccc(NC(=O)Cc2ccc(N(Cc3ccc(C)cc3)C(=O)c3ccco3)cc2)cc1,4.5µM*
C[S+](=O)([O-])N1Cc2ccccc2CC2(CCCCN2Cc2ccccc2)C1 (centres undefined),-27%
CCOc1ccc(OCC)c(NC(=O)C2CCCN(S(=O)(=O)c3cc(Br)cc4c3N(C(=O)CC)CC4)C2)c1 (centres undefined),7.9µM*
CC(C)(C)c1ccc(C(=O)Nc2ccc(NC(=O)c3ccc(Cl)c(Cl)c3)cc2)cc1,11%
COc1cc2nc(NCc3ccccc3)n3nc(-c4ccccc4)nc3c2cc1OC,0.32µM*
CCN(CC)C(=O)C1CCN(S(=O)(=O)c2c(C)noc2/C=C/c2cccc(OC)c2)CC1,-21%
Cc1ccc(C2(C(=O)N3CCC4(CC3)CNC(C(=O)O)C4)CC2)cc1 (centres undefined),12%
COc1ccccc1CNC(=O)C1CCN(c2nnc(C)c3c(C)n(-c4ccccc4)nc23)CC1,-4%
CC(C)CNC(=O)N1CCC2(CC1)CC(N(C)Cc1ccccc1)CCO2 (centres undefined),16%
Cc1noc(C)c1[S+](=O)([O-])N1CCN(c2nc3ncccc3o2)CC1,i
O=C(O)CCCC(=O)N1Cc2ccccc2CC2(CCCCN2CCc2ccccc2)C1 (centres undefined),-20%
Cc1ccc(C(=O)N2CCc3sc(C(=O)NCc4cc(F)cc(F)c4)cc3C2)cc1,8.9µM*

# Screening results: PubChem, National Center for Advancing Translational Sciences (NCATS)
